# Bioassay records as filed in PubChem BioAssay.
# esBAF inh: Bmi1 luciferase reporter increase in mESCs, primary screen, esBAF inhibitor project, mouse ES cells, Bmi1 luciferase knock-in, single point; 24 h; 100% = twice the neutral-well signal; reporter increase, % at 12.5 µM; AID 602393, 2012; 350,000 tested, 2% active; in the data active = activation above about 40%; inconclusive = no clear call, values can overlap the other calls;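 note: 0% = median of the plate's neutral control wells and 100% = double that signal; a rise in the Bmi1 reporter signal indicates esBAF inhibition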
# HSF-1 act: HSF-1 activators, primary screen, NIH3T3-HGL cells, MG132 stress, luminescence, single point; NIH3T3-HGL HSF-1 luciferase reporter, 8 h; 100% = twice DMSO control signal; activation, % at 9 µM; 300,000 tested, 1.7% active;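 active = mean replicate activation of at least 50% with a set share of replicates each reaching 50%; inconclusive = only one of those two conditions met; inactive = mean below 50% and too few replicates reaching it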;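 note: 0% = median of the neutral control wells and 100% = twice that signal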
# MITF TRPM1 HTS: activators of MITF-driven TRPM1 promoter reporter, primary screen, cell-based, SK-MEL-5, luciferase, single point; SK-MEL-5 TRPM1-promoter luciferase, 24 h; % of positive control, neutral wells = 0; activation, % at 12.5 µM; 300,000 tested, 0.75% active; AID 588334, 2011;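 active = mean activation of at least 80% with every replicate also reaching 80%; inconclusive = mean reaches 80% but some replicate falls short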;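 note: 0% = neutral control wells and 100% = parthenolide positive control wells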
# HSF1 inhib: HSF1 inhibitors in luciferase reporter cells, primary screen, cell-based, NIH3T3, luminescence; NIH3T3-HGL HSE-luciferase, MG132-induced, luminescence 8 h; stronger effect = lower value; 300,000 tested, 0.77% active; activity change, negative = inhibition, % at 7.5 µM (by protocol); AID 2098, 2009;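 active = more than half of replicate wells show activity change below -50%, luminescence cut by over half; inconclusive = some wells, but at most half, below -50%; inactive = no replicate well below -50%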;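 note: luciferase reports HSF-1 transcriptional activity via heat shock element; 0% = median of DMSO wells and -100% = zero luminescence signal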
# Wnt act: Wnt/beta-catenin pathway activators, primary screen, cell-based, plate reader, single point. activation, % at 9.35 µM. Wnt/beta-catenin reporter cell assay, activator. 300,000 tested, 1.2% active; in the data active = activation above about 30%, passing the limit was not always enough; inconclusive = no clear call, values can overlap the other calls;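 note: 0% = neutral control wells and 100% = positive control wells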
# Active calls of the source: *; ? = inconclusive; · = no result shown. Only some compounds are listed: those with a hit (about 3.9% of all), similar ones and a draw of the others.
SMILES,esBAF inh,HSF-1 act,MITF TRPM1 HTS,HSF1 inhib,Wnt act
COc1ccc(C(=O)C2CCCN(S(=O)(=O)c3ccccc3F)C2)c(C)c1 (stereo unspecified),-3.2,-83.6,-3.2,-77.3*,-3.4
C[C@@H]1CN([C@@H](C)CO)C(=O)Cc2cc(N(C)C)ccc2O[C@H]1CN(C)S(C)(=O)=O,-1.8,·,·,·,·
COc1cccc(-c2ccc3c(c2)[C@H]2[C@H](CCN2C(=O)c2ccccn2)[C@@H](CO)N3)c1,4.8,·,·,·,·
COc1ccc(CNC(=O)C[C@H]2C[C@H]3c4cc(NC(=O)C5CCC5)ccc4O[C@H]3[C@@H](CO)O2)cc1,-5.1,·,·,·,·
CCN(CC(=O)Nc1ccc2c(c1)OCCO2)C(=O)/C=C/c1cccc(Br)c1,63.3*,-17.2,53.0,2.3,17.1
COc1ccc(Cn2c(CCC(=O)Nc3ccc(C)cc3)nc3cccnc32)cc1,-0.4,54.3*,0.2,29.2,-6.3
Cc1nc2ccc(-c3nc4ccccc4o3)cc2[nH]1,-0.9,43.7,59.4,28.9,·
Cc1cccc(NC(=O)/C=C/c2ccc(Cl)cc2)n1,·,67.3*,90.1*,36.2,·
O=C(CSc1ccccc1)Nc1ccc2c(c1)OCCO2,54.4*,37.8,50.1,26.2,33.3*
Cc1cc(C(=O)Nc2nccs2)c2cc(F)ccc2n1,·,31.5,-12.3,4.7,5.9
C[C@H](CO)N1C[C@H](C)[C@@H](CN(C)Cc2ccncc2)Oc2cc(C#CCN(C)C)ccc2S1(=O)=O,-3.4,·,·,·,·
COc1ccc(S(=O)(=O)/N=C2\C=C(Nc3ccc(O)cc3)C(=O)c3ccccc32)cc1,-68.1,-94.7,-98.6,-94.0*,0.3
O=C(C[C@H]1C=C[C@H](NC(=O)CCN2CCCCC2)[C@@H](CO)O1)NCc1ccc(Cl)c(Cl)c1,-4.3,·,·,·,·
Nc1nc2ccccc2n1/N=C/c1cccnc1,·,1.3,2.0,-0.3,·
COc1ccc(NC(=O)c2cc(-c3cccs3)on2)cc1OC,10.5,21.4,31.8,-0.2,·
O=C(N/N=C/c1ccco1)C(O)C(O)C(=O)N/N=C/c1ccco1 (stereo unspecified),-2.6,6.6,13.1,-0.8,0.3
C#CCCc1cscc1/C=[N+](\[O-])c1ccc(C(=O)OCC)cc1,61.7*,·,34.0,·,0.6
COc1cc(-c2nc3cnccn3c2Nc2ccc(C)cc2)ccc1O,-15.7,-9.3,4.7,-10.5,-8.8
C[C@H]1CN([C@@H](C)CO)C(=O)c2cc(C#CC3(O)CCCC3)cnc2O[C@H]1CN(C)C,-3.6,·,·,·,·
Cc1nn(C)c(Oc2ccccc2)c1CCNS(=O)(=O)c1ccc(Cl)cc1,-7.1,55.2*,·,8.7,-3.8
Cc1nc2ccccn2c1C(=O)NCc1ccc2c(c1)OCO2,13.2,18.3,-5.1,-3.0,·
CNC[C@H]1OCCCC[C@@H](C)Oc2ccc(NC(=O)Nc3c(C)noc3C)cc2C(=O)N([C@@H](C)CO)C[C@@H]1C,-4.9,·,·,·,·
COc1ccc(C2=NN(C(=O)c3ccco3)C(c3ccco3)C2)cc1OC (stereo unspecified),9.3,62.2*,-36.0,31.5,11.2
CN(C)C(=O)C[C@H]1CC[C@H]2[C@@H](COC[C@@H](O)CN2C(=O)C2CC2)O1,0.2,·,·,·,·
CCCC(=O)Nc1cccc(NC(=O)c2cccc([N+](=O)[O-])c2C)c1,·,-76.7,-7.7,-70.8*,-1.8
SMILES,esBAF inh,HSF-1 act,MITF TRPM1 HTS,HSF1 inhib,Wnt act
OC(c1ccc(F)cc1)c1ncc(-c2ccc3ccccc3c2)[nH]1 (stereo unspecified),76.2*,·,·,·,2.1
CCN(CC(=O)Nc1ccc2c(c1)OCCO2)C(=O)/C=C/c1ccccc1,·,38.4,19.4,10.6,-0.1
COc1cccc(-c2cnc3c(c2)C(=O)N([C@@H](C)CO)C[C@@H](C)[C@@H](CN(C)Cc2ccncc2)O3)c1,-3.1,·,·,·,·
C[C@H](CO)N1C[C@H](C)[C@H](CN(C)C)OCCCC[C@H](C)Oc2ccc(NS(C)(=O)=O)cc2C1=O,2.1,·,·,·,·
Cc1ccc(SCC(=O)NC(C)(C)C)cc1,55.8*,14.4,·,12.3,33.2*
COc1ccc2c(c1)CC/C(=C\C=C\c1ccccc1)C2=O,?,24.3,·,11.5,31.1*
C[C@H](CO)N1C[C@H](C)[C@@H](CN(C)C(=O)Nc2ccc(F)cc2)OCCCC[C@H](C)Oc2ccc(NS(C)(=O)=O)cc2C1=O,5.0,·,·,·,·
O=C1c2cccc3cccc(c23)C(=O)N1OS(=O)(=O)c1ccccc1,?,118.2*,14.9,87.0,·
Cc1ccccc1N1CCN(S(=O)(=O)Cc2ccccc2)CC1,·,51.9*,2.6,19.0,·
COc1ccc(NC(=O)C2=Cc3cccc(OC)c3OC2)cc1,·,·,51.7,·,44.3*
COc1ccc(NC(=O)C#Cc2ccccc2)cc1,?,54.2*,·,41.0,14.3
C[C@H]1CCCCO[C@H](CN(C)S(=O)(=O)c2cccs2)[C@@H](C)CN([C@@H](C)CO)C(=O)c2cc(NC(=O)CCCN(C)C)ccc2O1,-0.9,·,·,·,·
C(=C\c1ccccc1)/C=N/N1CCN(c2ccccn2)CC1,·,14.2,85.3*,9.9,·
COc1ccc(C2Nc3ccccc3C(=O)N2c2ccc(C)cc2)cc1Cn1nnc2ccccc21 (stereo unspecified),12.7,45.8,98.0*,13.1,13.9
CCOC(=O)N1c2ccccc2C=CC1OCC (stereo unspecified),4.8,-11.4,·,0.1,·
COCC(=O)Nc1ccc2c(c1)[C@H]1C[C@@H](CC(=O)NCCc3ccccc3)O[C@@H](CO)[C@H]1O2,5.3,·,·,·,·
CC(Oc1ccccc1)C(=O)Nc1cccc(-c2nc3ccccc3[nH]2)c1 (stereo unspecified),45.9*,5.1,·,5.4,·
O=C1CC(c2ccccc2)CC(O)=C1C=Nc1ccc(Cl)cc1 (stereo unspecified),·,141.4*,8.9,103.8,-9.8
O=C(O)C1CCCCC1C(=O)Nc1ccc2c(c1)OCCO2 (stereo unspecified),-0.5,-72.1,-0.7,-65.4*,·
Cc1ccc(O)c(-c2cc(-c3ccccc3C)[nH]n2)c1,·,161.7*,-14.3,122.9,18.6
Oc1ccc(-c2nc3cnccn3c2Nc2ccc3c(c2)OCCO3)cc1,6.6,63.8*,·,53.0,3.6
O=C(c1ccc(-c2nnc(Nc3cccc(Cl)c3)c3ccccc23)cc1)N1C[C@H]2C[C@H](C1)c1cccc(=O)n1C2,2.4,25.2,0.0,1.4,·
CN1C(=O)c2cc(NS(C)(=O)=O)ccc2OC[C@@H]2O[C@H](CC(=O)N3CCOCC3)CC[C@H]21,0.4,·,·,·,·
C/C(=N/NC(=O)c1ccc2c(c1)OCO2)c1cccc([N+](=O)[O-])c1,31.4,11.8,126.3*,7.6,-1.8
CCCN1[C@H](C(=O)NCc2ccccn2)[C@@H](CO)[C@@H]2Cn3c(ccc(C4=CCCC4)c3=O)[C@@H]21,-3.1,·,·,·,·
O=C(Nc1ccc2ncccc2c1)Nc1ccc2ncccc2c1,?,27.1,27.8,9.6,12.1
